# Test results: PubChem BioAssay (Tox21)
# Values without a mark were called inactive. Inconclusive results are not listed. Where a call stands in place of a potency, no number is given. The source made the active and inactive calls. Unless noted, calls come from the whole dose curve; as a rule, active = well fitted curve in the direction sought with a large enough effect in the repeat runs; inconclusive = weak or mixed curves; inactive = flat fitted curve, though single readings scatter.
# Columns and labels:
# [1] = qHTS assay to test for compound auto fluorescence at 535 nm (green) in HEK293 cells (AID 720680)
# [2] = qHTS assay to test for compound auto fluorescence at 460 nm (blue) in HEK293 cell free culture (AID 720681)
# Procedure, shortened: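 Compounds were added to cell-free DMEM with 10% FBS and fluorescence read directly. The blue channel used 405 nm excitation and 460 nm emission, with triamterene as the reference fluorophore.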
# [3] = qHTS assay to test for compound auto fluorescence at 535 nm (green) in HEK293 cell free culture (AID 720682)
# Procedure, shortened: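 Using fluorescein as calibrant, autofluorescence was quantified at 485/535 nm in cell-free DMEM containing 10% FBS after pintool addition of compound or vehicle.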
# [4] = qHTS assay to test for compound auto fluorescence at 590 nm (red) in HEK293 cell free culture (AID 720683)
# Procedure, shortened: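 Cell-free wells of DMEM with 10% FBS received compound, and intrinsic fluorescence was read at excitation/emission 540/590 nm. Values expressed as equivalence to Rose Bengal sodium.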
# [5] = qHTS assay to test for compound auto fluorescence at 590 nm (red) in HepG2 cell free culture (AID 720684)
# Procedure, shortened: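 Compounds are added to culture medium (MEM, 10% FBS) lacking cells, then fluorescence is read at excitation 540 nm, emission 590 nm, with Rose Bengal sodium as the equivalency standard.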
# [6] = qHTS assay to test for compound auto fluorescence at 460 nm (blue) in HepG2 cell free culture (AID 720685)
# Procedure, shortened: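 Compound (23 nL) or DMSO pinned into cell-free MEM with 10% FBS; blue fluorescence read at 405/460 nm excitation/emission, expressed as auto-fluorescence equivalency to triamterene.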
# [7] = qHTS assay to test for compound auto fluorescence at 535 nm (green) in HepG2 cell free culture (AID 720686)
# [8] = qHTS assay to test for compound auto fluorescence at 460 nm (blue) in HepG2 cells (AID 720687)
# Procedure, shortened: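 HepG2 cells in MEM with 10% FBS, attached overnight at 37 C, were exposed to compound or DMSO for 1 hr at 37 C, 5% CO2. Blue fluorescence was read at 405/460 nm, with triamterene as reference fluorophore.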
# [9] = target: Glucocorticoid receptor (Homo sapiens) (UniProt P04150); assay: qHTS assay to identify small molecule agonists of the glucocorticoid receptor (GR) signaling pathway (AID 720691; active = well fitted activation curve with a large enough effect in the signal ratio in the repeat runs, not every such curve was filed as active; the % refers to the signal ratio; note: potency is the fitted concentration of half-maximal effect)
# Procedure, shortened: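 Fluorescence intensity from LiveBLAzer B/G FRET substrate (2 h, room temperature) reports beta-lactamase expression driven by the glucocorticoid response element in GR-bla HeLa cells after 18 h compound exposure at 37 C.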
# [10] = target: Glucocorticoid receptor (Homo sapiens) (UniProt P04150); assay: qHTS assay to identify small molecule antagonists of the glucocorticoid receptor (GR) signaling pathway (AID 720692; active = well fitted inhibition curve with a large enough effect in the signal ratio in the repeat runs, not every such curve was filed as active; the % refers to the signal ratio)
# Procedure, shortened: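 HeLa GR-bla cells; cmpd + dex 5 nM final, 18 h 37 C; LiveBLAzer B/G FRET substrate 2 h RT; fluorescence intensity read. Antagonist mode, qHTS.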
# Sequence of Glucocorticoid receptor (Homo sapiens) (P04150 whole entry, looked up): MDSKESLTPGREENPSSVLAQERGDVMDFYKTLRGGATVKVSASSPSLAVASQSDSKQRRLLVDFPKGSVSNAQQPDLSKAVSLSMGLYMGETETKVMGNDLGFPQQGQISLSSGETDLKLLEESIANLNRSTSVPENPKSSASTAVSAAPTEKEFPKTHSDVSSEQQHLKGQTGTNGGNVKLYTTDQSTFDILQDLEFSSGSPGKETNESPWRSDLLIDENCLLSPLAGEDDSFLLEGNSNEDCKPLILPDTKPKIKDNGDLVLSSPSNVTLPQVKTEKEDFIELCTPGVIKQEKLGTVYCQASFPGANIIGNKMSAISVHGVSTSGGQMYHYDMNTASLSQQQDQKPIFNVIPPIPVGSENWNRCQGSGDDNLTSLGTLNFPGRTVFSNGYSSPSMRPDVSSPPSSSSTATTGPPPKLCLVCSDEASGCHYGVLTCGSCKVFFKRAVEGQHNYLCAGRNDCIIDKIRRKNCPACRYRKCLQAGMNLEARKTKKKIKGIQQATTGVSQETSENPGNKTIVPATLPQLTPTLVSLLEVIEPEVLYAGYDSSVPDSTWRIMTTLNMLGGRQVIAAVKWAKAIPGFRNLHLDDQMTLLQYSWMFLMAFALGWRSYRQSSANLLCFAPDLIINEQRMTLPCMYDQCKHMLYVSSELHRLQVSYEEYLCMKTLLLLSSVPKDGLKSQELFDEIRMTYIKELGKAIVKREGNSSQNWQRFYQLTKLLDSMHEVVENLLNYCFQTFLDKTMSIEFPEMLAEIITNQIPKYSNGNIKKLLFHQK
smiles,measurement,setting,value
CCCC(=O)OC(=O)CCC,outcome,[1],inactive
same,Potency,[2],inactive
same,outcome,[3],inactive
same,outcome,[4],inactive
same,outcome,[5],inactive
same,Potency,[6],inactive
same,outcome,[7],inactive
same,Potency,[8],inactive
CCN(Cc1cccc(S(=O)(=O)O)c1)c1ccc(C(=C2C=CC(=[N+](CC)Cc3cccc(S(=O)(=O)O)c3)C=C2)c2ccc(O)cc2S(=O)(=O)[O-])cc1,outcome,[1],inactive
same,Potency,[2],inactive
same,outcome,[3],inactive
same,outcome,[4],inactive
same,outcome,[5],inactive
same,Potency,[6],inactive
same,outcome,[7],inactive
same,Potency,[8],inactive
same,Potency,[9],inactive
CCCCCCCCCCCCCCCCCC(=O)OCC(CC)CCCC (centres undefined),outcome,[1],inactive
same,Potency,[2],inactive
same,outcome,[3],inactive
same,outcome,[4],inactive
same,outcome,[5],inactive
same,Potency,[6],inactive
same,outcome,[7],inactive
same,Potency,[8],inactive
COC1CCC=CO1 (centres undefined),outcome,[1],inactive
same,Potency,[2],inactive
same,outcome,[3],inactive
same,outcome,[4],inactive
same,outcome,[5],inactive
same,Potency,[6],inactive
same,outcome,[7],inactive
same,Potency,[8],inactive
c1ccc(CCCc2ccncc2)cc1,outcome,[1],inactive
same,Potency,[2],inactive
same,outcome,[3],inactive
same,outcome,[4],inactive
same,outcome,[5],inactive
same,Potency,[6],inactive
same,outcome,[7],inactive
same,Potency,[8],inactive
same,Potency,[9],inactive
CCCCC[C@H](O)/C=C/[C@H]1[C@H](O)CC(=O)[C@@H]1C/C=C\CCCC(=O)O,outcome,[1],inactive
same,Potency,[2],inactive
same,outcome,[3],inactive
same,outcome,[4],inactive
same,outcome,[5],inactive
same,Potency,[6],inactive
same,outcome,[7],inactive
same,Potency,[8],inactive
same,Potency,[9],inactive
CCOCCC(=O)OCC,outcome,[1],inactive
same,Potency,[2],inactive
same,outcome,[3],inactive
same,outcome,[4],inactive
same,outcome,[5],inactive
same,Potency,[6],inactive
same,outcome,[7],inactive
same,Potency,[8],inactive
CCN(CC)CCOc1ccccc1C(=O)CCc1ccccc1,outcome,[1],inactive
same,Potency,[2],inactive
same,outcome,[3],inactive
same,outcome,[4],inactive
same,outcome,[5],inactive
same,Potency,[6],inactive
same,outcome,[7],inactive
same,Potency,[8],inactive
O=C(O)CN1C(=O)c2cccc3cccc(c23)C1=O,outcome,[1],inactive
same,Potency,[2],inactive
same,outcome,[3],inactive
same,outcome,[4],inactive
same,outcome,[5],inactive
same,Potency,[6],inactive
same,outcome,[7],inactive
same,Potency,[8],inactive
Cc1ccc(N(CC2=NCCN2)c2cccc(O)c2)cc1,outcome,[1],inactive
same,Potency,[2],inactive
same,outcome,[3],inactive
same,outcome,[4],inactive
same,outcome,[5],inactive
same,Potency,[6],inactive
same,outcome,[7],inactive
same,Potency,[8],inactive
same,Potency,[9],inactive
COc1ccc(-c2cc(=S)ss2)cc1,outcome,[1],inactive
same,Potency,[2],inactive
same,outcome,[3],inactive
same,outcome,[4],inactive
same,outcome,[5],inactive
same,Potency,[6],inactive
same,outcome,[7],inactive
same,Potency,[8],inactive
same,Potency,[9],inactive
CCNc1nc(N)nc(Cl)n1,outcome,[1],inactive
same,Potency,[2],inactive
same,outcome,[3],inactive
same,outcome,[4],inactive
same,outcome,[5],inactive
same,Potency,[6],inactive
same,outcome,[7],inactive
same,Potency,[8],inactive
C=CC(=O)NC(C)C,outcome,[1],inactive
same,Potency,[2],inactive
same,outcome,[3],inactive
same,outcome,[4],inactive
same,outcome,[5],inactive
same,Potency,[6],inactive
same,outcome,[7],inactive
same,Potency,[8],inactive
same,Potency,[9],inactive
CCOC(=O)c1ccc(NC(=O)CN2CCCCC2)cc1,outcome,[1],inactive
same,Potency,[2],inactive
same,outcome,[3],inactive
same,outcome,[4],inactive
same,outcome,[5],inactive
same,Potency,[6],inactive
same,outcome,[7],inactive
same,Potency,[8],inactive
same,Potency,[9],inactive
same,Potency,[10],inactive
CC[C@H]1OC(=O)[C@H](C)[C@@H](O[C@H]2C[C@@](C)(OC)[C@@H](O)[C@H](C)O2)[C@H](C)[C@@H](O[C@@H]2O[C@H](C)C[C@H](N(C)C)[C@H]2O)[C@](C)(O)C[C@@H](C)/C(=N\OCOCCOC)[C@H](C)[C@@H](O)[C@]1(C)O,outcome,[1],inactive
same,Potency,[2],inactive
same,outcome,[3],inactive
same,outcome,[4],inactive
same,outcome,[5],inactive
same,Potency,[6],inactive
same,outcome,[7],inactive
same,Potency,[8],inactive
same,Potency,[9],inactive
same,Potency,[10],inactive
NC(=O)CCCCC(N)=O,outcome,[1],inactive
same,Potency,[2],inactive
same,outcome,[3],inactive
same,outcome,[4],inactive
same,outcome,[5],inactive
same,Potency,[6],inactive
same,outcome,[7],inactive
same,Potency,[8],inactive
same,Potency,[9],inactive
CCN(CC)C(=O)N1CCN(C)CC1,"fluorescence, % of fluorescein",[1],-0.0466% [at 18.6 µM]
same,"fluorescence, % of fluorescent control",[2],0.0671% [at 18.6 µM]
same,activity change,[3],-0.0353% [at 18.6 µM]
same,"fluorescence, % of fluorescent control",[4],0.461% [at 18.6 µM]
same,"fluorescence, % of Rose Bengal",[5],0.0189% [at 18.6 µM]
same,"fluorescence, % of fluorescent control",[6],-0.0488% [at 18.6 µM]
same,"fluorescence, % of fluorescein control",[7],-0.0623% [at 18.6 µM]
same,"fluorescence, % of fluorescent control",[8],0.0195% [at 18.6 µM]
same,Potency,[9],10.2 µM (active)
CC(C)(O)CCc1ccccc1,outcome,[1],inactive
same,Potency,[2],inactive
same,outcome,[3],inactive
same,outcome,[4],inactive
same,outcome,[5],inactive
same,Potency,[6],inactive
same,outcome,[7],inactive
same,Potency,[8],inactive
same,Potency,[9],inactive
CCCCCCCC/C=C\CCCCCCCC(=O)OCCO,outcome,[1],inactive
same,Potency,[2],inactive
same,outcome,[3],inactive
same,outcome,[4],inactive
same,outcome,[5],inactive
same,Potency,[6],inactive
same,outcome,[7],inactive
same,Potency,[8],inactive
same,Potency,[9],inactive
Cc1cccc(C)c1NC(=O)c1cc(S(N)(=O)=O)c(Cl)cc1O,outcome,[1],inactive
same,Potency,[2],inactive
same,outcome,[3],inactive
same,outcome,[4],inactive
same,outcome,[5],inactive
same,Potency,[6],inactive
same,outcome,[7],inactive
same,Potency,[8],inactive
same,Potency,[9],inactive
same,Potency,[10],inactive
O=C1OC(=O)c2c(Br)c(Br)c(Br)c(Br)c21,outcome,[1],inactive
same,Potency,[2],inactive
same,outcome,[3],inactive
same,outcome,[4],inactive
same,outcome,[5],inactive
same,Potency,[6],inactive
same,outcome,[7],inactive
same,Potency,[8],inactive
same,Potency,[9],inactive
O=C1CC[C@@H](C(=O)O)N1,outcome,[1],inactive
same,Potency,[2],inactive
same,outcome,[3],inactive
same,outcome,[4],inactive
same,outcome,[5],inactive
same,Potency,[6],inactive
same,outcome,[7],inactive
same,Potency,[8],inactive
same,Potency,[9],inactive
